# Measured values reported in PubChem BioAssay (NCATS).
# Values without a mark were called inactive. Results filed as inconclusive are left out. Active and inactive are the calls of the source. Unless noted, calls come from the whole dose curve; as a rule, active = well fitted curve in either direction with a large enough effect (not every such curve was filed as active); inconclusive = small, poorly fitted or top-dose-only effect, or another doubt; inactive = flat fitted curve, though single readings scatter.
# Tests used:
# [1] = AP1 Signaling Pathway (AID 357); conditions: ME-180 AP-1-bla reporter, EGF-induced, beta-lactamase ratio, 5 h; at 17.2 µM (top of the series) unless noted;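 note: ME-180 reporter cells stimulated with EGF at its EC50 level; % is set by controls: 0 for no effect and ±100 for the full control effect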
# How it was run: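 First, ME-180 AP-1-bla cells were cultured overnight at 37 °C in low-serum Opti-MEM. Next, titrated compounds with EC50 EGF were incubated 5 hours. Finally, CCF4 was added for 2.5 hours and the 460/530 nm ratio recorded.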
# [2] = NFAT Signaling Pathway (AID 444); conditions: Jurkat NFAT-bla M1, carbachol, beta-lactamase ratio, 5 h; at 17.2 µM (top of the series) unless noted;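 note: carbachol stimulus at about its EC50 of 1 µM final; % is set by controls: 0 for no effect and ±100 for the full control effect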
# How it was run: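 Jurkat cells with NFAT-driven β-lactamase reporter and co-expressed M1 receptor, stimulated with carbachol (final 1 uM, ~EC50), compound titration, 5 h at 37 °C. CCF4 loaded 1 h at RT; 460/530 nm ratio gave %activity and AC50.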
# [3] = Stat Signaling Pathway (AID 446); conditions: ME-180 (cervical carcinoma) SIE beta-lactamase reporter, IL-6 stimulated, 5 h; at 17.2 µM (top of the series) unless noted;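 note: ME-180 cervical cancer cells given 40 pM IL-6 alongside compound; SIE-controlled beta-lactamase reporter measured as 460/530 nm FRET emission ratio; % is set by controls: 0 for no effect and ±100 for the full control effect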
# How it was run: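 Emission at 460 and 530 nm (excitation 405 nm) reports SIE-controlled beta-lactamase in ME-180 cells. Cells received compound with 40 pM IL-6 for 5 hrs at 37 C; data scaled between 300 pM IL-6 and 125 nM JAK-inhibitor controls.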
# [4] = target: Glucocorticoid receptor (Homo sapiens) (UniProt P04150); experiment: GR-GFP Redistribution (AID 450;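 active = compounds whose dose series gives a full or clear partial fitted curve of increased nuclear translocation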; note: potency is the fitted concentration of half-maximal effect)
# Chain of Glucocorticoid receptor (Homo sapiens) (P04150 whole entry, looked up): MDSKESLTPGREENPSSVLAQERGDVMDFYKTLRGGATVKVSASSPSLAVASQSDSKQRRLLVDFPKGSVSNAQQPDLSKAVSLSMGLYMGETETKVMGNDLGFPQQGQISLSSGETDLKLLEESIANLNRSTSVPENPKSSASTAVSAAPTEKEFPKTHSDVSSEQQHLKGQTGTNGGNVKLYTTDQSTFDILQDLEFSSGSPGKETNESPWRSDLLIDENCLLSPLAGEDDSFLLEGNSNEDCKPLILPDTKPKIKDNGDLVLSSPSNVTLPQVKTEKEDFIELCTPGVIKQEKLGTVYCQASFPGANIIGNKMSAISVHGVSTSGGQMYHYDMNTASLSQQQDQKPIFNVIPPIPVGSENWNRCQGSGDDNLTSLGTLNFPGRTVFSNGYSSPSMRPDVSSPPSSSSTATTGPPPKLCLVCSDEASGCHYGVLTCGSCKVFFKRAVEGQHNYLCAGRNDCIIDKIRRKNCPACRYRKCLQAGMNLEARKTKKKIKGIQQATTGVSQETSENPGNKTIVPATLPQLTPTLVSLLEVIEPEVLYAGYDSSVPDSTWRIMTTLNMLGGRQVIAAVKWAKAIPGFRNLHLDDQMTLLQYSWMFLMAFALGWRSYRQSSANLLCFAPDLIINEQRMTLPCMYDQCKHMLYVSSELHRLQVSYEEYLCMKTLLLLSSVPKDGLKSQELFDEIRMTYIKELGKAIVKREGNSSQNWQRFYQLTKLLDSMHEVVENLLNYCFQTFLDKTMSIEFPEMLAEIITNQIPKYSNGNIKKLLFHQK
SMILES,"activity change, negative = inhibition [1] [%]","activity change, negative = inhibition [2]","activity, negative = inhibition [3] [%]",Potency [4] [µM]
COc1ccccc1C1/C(=C(/O)c2cnn(-c3ccccc3)c2C)C(=O)C(=O)N1CCN(C)C (configuration not stated),-7.05,1.4%,2.75,> 20.6
CCCCOc1ccccc1C(=O)NCCCC(=O)O,-11.8,-5.11%,8.07,> 20.6
COC(=O)C(NC(C)=O)(Nc1nc2ccc(S(C)(=O)=O)cc2s1)C(F)(F)F (configuration not stated),-0.134,7%,-5.35,> 20.6
CC(C)OC(=O)CCNc1n[nH]c(=O)[nH]c1=O,5.78,0.573%,0.163,> 20.6
Nc1ccc2ncccc2c1N,5.69,-85.4% (active),-11.2,> 20.6
CCOc1ccc2nc(NC(NC(C)=O)(C(=O)OC)C(F)(F)F)sc2c1 (configuration not stated),5.71,0.18%,-4.87,> 20.6
O=c1[nH]c(CN(CCO)CCO)nc2c1C1(CCCCC1)Cc1ccccc1-2,8.29,6.88%,-8.23,> 20.6
COc1cc(/C=N/n2c(C)nnc2C)cc(OC)c1OC,-12.3,10.5%,-4.5,> 20.6
CCCc1nnc(NC(=O)Nc2ccccc2OC)s1,0.551,25%,-4.19,> 20.6
CCN(CC)CCNC(=O)c1c(C)oc2cc(Br)c(OC)cc12,29.7,-19.9%,-1.1,> 20.6
COCCCNc1nc2c(c(=O)n(C)c(=O)n2C)n1Cc1cccc(OC)c1,-8.39,-4.82%,-3.35,> 20.6
CCOc1nc(SC(C(C)=O)C(=O)Nc2ccccc2)nc(N(C)C)n1 (configuration not stated),-3.25,19.9%,72.5,> 20.6
Cc1cc(C)n2c3c(c(C#N)c2n1)CC(C)(C)OC3,5.4,-2.38%,-0.114,> 20.6
Cc1ccc(C2C(C(=O)c3cc4ccccc4o3)=C(O)C(=O)N2CCN(C)C)o1 (configuration not stated),-1.56,-18.1%,-0.311,> 20.6
N#Cc1cccc(-n2c(-c3ccccc3)nnc2-c2ccccc2)c1C#N,4.78,5.67%,0.928,> 20.6
CCOC(=O)CCNc1n[nH]c(=O)[nH]c1=O,7.71,7.29%,-2.32,> 20.6
C/C(=N\O)C(=O)NCCCn1ccnc1,16.3,1.22%,16.8,> 20.6
CCOC(=O)c1c(C)oc2ccc(OCC(=O)C(C)(C)C)cc12,-23.5,2.59%,-10.1,> 20.6
CC(C)Oc1ccc(Cc2c(O)nc(NCCCN(C)C)[nH]c2=O)cc1,9.78,3.21%,4.27,> 20.6
CCOC(=O)C1=C(C)NC(=O)C1CC(=O)Nc1ccccc1 (configuration not stated),-1.66,25.9%,3.03,> 20.6
CC(O)Cn1ccccc1=N (configuration not stated),-4.75,25.6%,3.45,> 20.6
Cc1ccc(C(=O)C2=C(O)C(=O)N(c3ncccn3)C2c2ccc(Cl)cc2)o1 (configuration not stated),-14,23%,-10.8,> 20.6
CC(C)(C)NCC(=O)c1c[nH]c2ccccc12,9.26,-0.153%,14.8,> 20.6
CN1CCN(/C=N/c2sc3c(c2C#N)CCCCC3)CC1,4.68,11.9%,-3.82,> 20.6
CN=C1c2cc3c(Br)c(OC)ccc3n2CCN1C,4.49,-7.64%,6.11,> 20.6
Cc1cccn2c(=O)c3cc(C(=O)NCc4cccnc4)c(=N)n(C)c3nc12,0.507,5.48%,10,> 20.6
CCOC(=O)COc1ccc(Oc2nc(C)cc(OC)n2)nn1,13.9,12.6%,-0.709,> 20.6
C=CCNc1nc(NCc2ccccc2)c(C#N)c2c1CN(C)CC2,23.1,5.41%,25.2,> 20.6
